From PubChem BioAssay (Tox21)
Results filed as inconclusive are left out. The source made the active and inactive calls. Unless noted, calls come from the whole dose curve; as a rule, active = well fitted curve in the direction sought with a large enough effect in the repeat runs; inconclusive = weak or mixed curves; inactive = no such curve, though single readings can be large; an effect the other way counts as inactive or inconclusive.

Tests used:
[1] = A CellTox Green Cytotoxicity Assay to monitor cytotoxicity in HepG2 cells - 24 hour (AID 1224878); note: nearly all actives have a fitted effect of over 45% in size
Summary of the method: (§1)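 Real-time cytotoxicity: fluorescence of a cell-impermeant cyanine dye binding DNA of dead HepG2 cells, measured repeatedly (0–40 h) during compound exposure at 37 C. Cells seeded 600/well with reagent, dosed after 5 h.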

[2] = A CellTox Green Cytotoxicity Assay to monitor cytotoxicity in HepG2 cells - 40 hour (AID 1224879); note: nearly all actives have a fitted effect of over 40% in size
Summary of the method: as §1

[3] = qHTS RealTime-Glo MT Cell Viability Assay in HEK293 cells - 0 hour (AID 1224880); note: top concentration of the series differs between compounds; nearly all actives have a fitted effect of over 45% in size
Summary of the method: (§2)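 Luminescence, which tracks viable cell number through reduction of the prosubstrate to a NanoLuc substrate, was read over continuous 37 C culture. Cells (600/well) were premixed with reagent and rested 5 h before 23 nL of compound in DMSO was pinned.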

[4] = A CellTox Green Cytotoxicity Assay to monitor cytotoxicity in HEK293 cells - 32 hour (AID 1224881); note: nearly all actives have a fitted effect of over 40% in size
Summary of the method: (§3)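 Fluorescence from a DNA-binding dye excluded by viable cells was measured repeatedly in the same HEK293 wells (600 cells/well) during continuous compound exposure at 37 C. Each assay gives one read point: 0, 8, 16, 24, 32 or 40 h.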

[5] = A CellTox Green Cytotoxicity Assay to monitor cytotoxicity in HepG2 cells - 0 hour (AID 1224882); note: nearly all actives have a fitted effect of over 35% in size
Summary of the method: as §1

[6] = A CellTox Green Cytotoxicity Assay to monitor cytotoxicity in HepG2 cells - 32 hour (AID 1224883); note: nearly all actives have a fitted effect of over 50% in size
Summary of the method: as §1

[7] = A CellTox Green Cytotoxicity Assay to monitor cytotoxicity in HEK293 cells - 8 hour (AID 1224884); note: nearly all actives have a fitted effect of over 35% in size
Summary of the method: as §3

[8] = qHTS RealTime-Glo MT Cell Viability Assay in HepG2 cells - 16 hour (AID 1224885); note: nearly all actives have a fitted effect of over 50% in size
Summary of the method: (§4)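 Viability was tracked continuously by NanoLuc luminescence from prosubstrate reduced by living HepG2 cells, at successive time points over 40 h of compound exposure. Cells with reagent were preincubated 5 h at 37 °C before compound addition.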

[9] = qHTS RealTime-Glo MT Cell Viability Assay in HEK293 cells - 24 hour (AID 1224886); note: top concentration of the series differs between compounds; nearly all actives have a fitted effect of over 50% in size
Summary of the method: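 Viability tracked continuously by luminescence as live cells reduce a prosubstrate for NanoLuc; HEK293 cells preincubated 5 h, compound-treated at 37 C, and read at 0, 8, 16, 24, 32 and 40 h.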

[10] = qHTS RealTime-Glo MT Cell Viability Assay in HEK293 cells - 8 hour (AID 1224887); note: top concentration of the series differs between compounds; nearly all actives have a fitted effect of over 50% in size
Summary of the method: as §2

[11] = A CellTox Green Cytotoxicity Assay to monitor cytotoxicity in HEK293 cells - 16 hour (AID 1224888); note: nearly all actives have a fitted effect of over 35% in size
Summary of the method: as §3

[12] = qHTS RealTime-Glo MT Cell Viability Assay in HepG2 cells - 0 hour (AID 1224889); note: nearly all actives have a fitted effect of over 50% in size
Summary of the method: as §4

[13] = A CellTox Green Cytotoxicity Assay to monitor cytotoxicity in HepG2 cells - 8 hour (AID 1224890); note: nearly all actives have a fitted effect of over 45% in size
Summary of the method: as §1

[14] = qHTS assay to identify small molecule antagonists of the estrogen receptor alpha (ER-alpha) signaling pathway using the BG1 cell line in the presence of 0.1 nM 17-beta-estradiol - cell viability counter screen (AID 1259241); note: nearly all actives have a fitted effect of over 40% in size
Summary of the method: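 In this screen, hormone-deprived VM7Luc4E2 cells were seeded at 4,000 per well, dosed with compound and 0.1 nM estradiol final, and incubated 22 hr at 37C and 5% CO2; fluorogenic live-cell protease signal reported viability.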

[15] = qHTS assay to identify small molecule antagonists of the androgen receptor (AR) signaling pathway using the MDA cell line in the presence of 0.5 nM R1881 - cell viability counter screen (AID 1259242); note: nearly all actives have a fitted effect of over 45% in size
Summary of the method: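 Live-cell protease activity was measured by CellTiter-Fluor fluorescence after 30 min. Before that, MDA-kb2 MMTV-luciferase cells had 16 hr at 37C without CO2, exposed to test compounds and 0.5 nM R1881 final.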

[16] = target: Androgen receptor (Homo sapiens) (UniProt P10275); assay: qHTS assay to identify small molecule antagonists of the androgen receptor (AR) signaling pathway using the MDA cell line in the presence of 0.5 nM R1881 (AID 1259243); note: nearly all actives have a fitted effect of over 50% in size
Chain of Androgen receptor (Homo sapiens) (P10275 whole entry, looked up): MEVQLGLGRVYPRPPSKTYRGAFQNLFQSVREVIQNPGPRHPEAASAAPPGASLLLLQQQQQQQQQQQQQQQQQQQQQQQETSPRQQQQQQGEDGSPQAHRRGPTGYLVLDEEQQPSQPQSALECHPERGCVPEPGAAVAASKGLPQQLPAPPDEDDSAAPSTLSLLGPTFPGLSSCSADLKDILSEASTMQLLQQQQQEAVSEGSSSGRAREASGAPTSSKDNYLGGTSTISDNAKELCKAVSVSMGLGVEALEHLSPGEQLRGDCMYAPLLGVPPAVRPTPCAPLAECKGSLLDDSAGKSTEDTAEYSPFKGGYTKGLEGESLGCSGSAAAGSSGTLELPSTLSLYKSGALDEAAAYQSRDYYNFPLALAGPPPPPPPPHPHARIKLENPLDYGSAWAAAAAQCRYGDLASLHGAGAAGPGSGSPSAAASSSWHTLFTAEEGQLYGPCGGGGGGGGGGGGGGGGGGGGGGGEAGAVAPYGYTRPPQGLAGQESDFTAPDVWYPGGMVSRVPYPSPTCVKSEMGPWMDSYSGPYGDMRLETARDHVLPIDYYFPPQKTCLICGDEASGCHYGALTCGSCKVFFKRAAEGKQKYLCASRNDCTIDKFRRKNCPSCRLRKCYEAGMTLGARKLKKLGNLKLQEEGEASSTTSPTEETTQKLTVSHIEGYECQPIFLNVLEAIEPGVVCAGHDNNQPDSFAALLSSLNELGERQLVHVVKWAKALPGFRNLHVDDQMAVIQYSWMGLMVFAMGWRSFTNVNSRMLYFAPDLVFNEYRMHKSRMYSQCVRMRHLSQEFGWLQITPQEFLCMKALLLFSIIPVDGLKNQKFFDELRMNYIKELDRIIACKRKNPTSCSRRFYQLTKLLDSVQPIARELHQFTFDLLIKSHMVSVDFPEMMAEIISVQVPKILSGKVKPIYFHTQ
Summary of the method: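 Luminescent reporter readout (ONE-Glo, 30 min, room temperature) after 16 hr co-treatment of MDA-kb2 cells with test compounds and 0.5 nM R1881 final, at 37C without CO2. The MMTV-driven luciferase responds to both AR and GR.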

[17] = target: Estrogen receptor (Homo sapiens) (UniProt P03372); assay: qHTS assay to identify small molecule antagonists of the estrogen receptor alpha (ER-alpha) signaling pathway using the BG1 cell line in the presence of 0.1 nM 17-beta-estradiol (AID 1259244); note: nearly all actives have a fitted effect of over 50% in size
Chain of Estrogen receptor (Homo sapiens) (P03372 whole entry, looked up): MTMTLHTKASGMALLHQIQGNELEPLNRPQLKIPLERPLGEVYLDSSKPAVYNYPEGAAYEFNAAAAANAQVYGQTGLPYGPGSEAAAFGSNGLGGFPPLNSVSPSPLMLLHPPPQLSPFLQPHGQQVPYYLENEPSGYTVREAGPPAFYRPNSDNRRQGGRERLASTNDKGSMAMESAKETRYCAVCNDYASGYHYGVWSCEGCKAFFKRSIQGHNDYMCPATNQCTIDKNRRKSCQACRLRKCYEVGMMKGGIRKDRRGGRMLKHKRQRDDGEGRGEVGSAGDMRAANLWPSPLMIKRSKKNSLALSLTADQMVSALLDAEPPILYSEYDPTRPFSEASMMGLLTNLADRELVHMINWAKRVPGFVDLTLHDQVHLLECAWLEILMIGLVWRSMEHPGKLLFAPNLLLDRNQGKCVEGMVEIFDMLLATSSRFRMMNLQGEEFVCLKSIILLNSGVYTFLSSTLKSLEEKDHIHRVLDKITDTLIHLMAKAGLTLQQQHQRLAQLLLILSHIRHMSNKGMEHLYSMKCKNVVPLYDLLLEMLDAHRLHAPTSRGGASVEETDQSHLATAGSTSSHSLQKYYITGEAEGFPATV
Summary of the method: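 Luciferase luminescence (ONE-Glo, 30 min at room temperature) was read after 22 hr at 37C exposure to compounds plus 17beta-estradiol at 0.1 nM final. Cells were VM7Luc4E2 with endogenous ER-alpha and an ERE-driven luciferase, pre-cultured 5 days in hormone-depleted medium.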

[18] = qHTS assay to identify small molecule HDAC inhibitors (AID 1259364)
Summary of the method: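 Luminescence read after 30 min room-temperature HDAC-Glo incubation measures cellular class I/II HDAC activity. Compounds were applied for 2 hr at 37 C to HCT-116 wild-type cells seeded the day before.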

[19] = qHTS assay to identify small molecule HDAC inhibitors - cell viability counter screen (AID 1259365)
Summary of the method: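 Measured quantity is CellTiter-Glo luminescence from wild-type HCT-116 cells after compound incubation of 2hr at 37C, 5% CO2; reagent developed 30min at room temperature.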

[20] = qHTS assay to identify small molecule phospholipidosis (PLD) inducers (AID 1259344; active = well fitted curve in the direction sought with a large enough effect; an effect the other way counts as inactive or inconclusive)
Summary of the method: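 Read-out is LipidTOX Red fluorescence (ex 595/em 615) imaged in HepG2 cells after 24 h compound exposure at 37 C, with Hoechst nuclear counterstain (ex 352/em 461) allowing per-cell normalisation.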

Measured: Potency

CC(O)C(CO)C(C)O (centres undefined)
inactive: [1] | [2] | [3] | [4] | [5] | [6] | [7] | [8] | [9] | [10] | [11] | [12] | [13] | [14] | [15] | [16] | [17] | [18] | [19]

CCN1CCN(C(=O)N[C@@H](C(=O)N[C@@H]2C(=O)N3C(C(=O)O)=C(CSc4nnnn4C)CS[C@H]23)c2ccc(O)cc2)C(=O)C1=O
inactive: [1] | [2] | [3] | [4] | [5] | [6] | [7] | [8] | [9] | [10] | [11] | [12] | [13] | [14] | [15] | [17] | [20]

NNC(=O)CCCCC(=O)NN
inactive: [1] | [2] | [3] | [4] | [5] | [6] | [7] | [8] | [9] | [10] | [11] | [12] | [13] | [14] | [15] | [17] | [18] | [19]

O=C1c2ccccc2C(=O)N1CO
inactive: [1] | [2] | [3] | [4] | [5] | [6] | [7] | [8] | [9] | [10] | [11] | [12] | [13] | [14] | [15] | [16] | [17] | [18] | [19]

Cc1ccc2cccnc2c1
inactive: [1] | [2] | [3] | [4] | [5] | [6] | [7] | [8] | [9] | [10] | [11] | [12] | [13] | [14] | [15] | [16] | [17] | [18] | [19]

CC(=O)SCC(CC(=O)c1ccc(C)cc1)C(=O)O (centres undefined)
inactive: [1] | [2] | [3] | [4] | [5] | [6] | [7] | [8] | [9] | [10] | [11] | [12] | [13] | [14] | [15] | [17] | [20] | [18] | [19]

Cc1ccc2ccccc2n1
inactive: [1] | [2] | [3] | [4] | [5] | [6] | [7] | [8] | [9] | [10] | [11] | [12] | [13] | [14] | [15] | [18] | [19]

CC(=O)Oc1ccc(C(C)=O)cc1
inactive: [1] | [2] | [3] | [4] | [5] | [6] | [7] | [8] | [9] | [10] | [11] | [12] | [13] | [14] | [15] | [18]
